# Laboratory results taken from PubChem BioAssay (EPA / NIEHS).
# The source made the active and inactive calls. The calls were made as follows: active = hit-call score of the fitted dose curve at least 0.9, where 1 is the maximum; inactive = score below 0.9.
# Assay: APR_HepG2_NuclearSize_1hr: Apredica 1-hour HepG2 Assay for Nuclear Size (AID 2282670)
# Conditions: high-content imaging, actives raise or lower the signal
# Experimental: APR_HepG2_1hr is a cell-based, multiplexed-readout assay that uses HepG2, a human liver cell line, with measurements taken at 1 hour after chemical dosing in a 384-well plate.APR_HepG2_NuclearSize_1hr is one of 10 assay component(s) measured or calculated from the APR_HepG2_1hr assay. It is designed to make measurements of cell phenotype, a form of morphology reporter, as detected with fluorescence intensity signals by HCS Fluorescent Imaging technology.Data from the assay component APR_HepG2_NuclearSize_1hr was analyzed into 1 assay endpoint. This assay endpoint, APR_HepG2_NuclearSize_1hr, was analyzed with bidirectional fitting relative to DMSO as the negative control and baseline of activity. Using a type of morphology reporter, measures of all nuclear dna for gain or loss-of-signal activity can be used to understand the signaling at the nuclear-level. Furthermore, this assay endpoint can be referred to as a primary readout, because this assay has produced multiple assay endpoints where this one serves a signaling function. To generalize the intended target to other relatable targets, this assay endpoint is annotated to the cell morphology intended target family, where the subfamily is organelle conformation.
# Cells were treated with dimethyl sulfoxide (DMSO) as a solvent control at a final concentration of 0.5% v/v or with compounds in DMSO with a resulting final DMSO concentration of 0.5% v/v. Compound treatment was done at concentrations of 0.39, 0.78, 1.56, 3.12, 6.24, 12.5, 25, 50, 100, and 200 uM in duplicate on each plate. Cells were treated with compounds for 1, 24, or 72 hr. Carbonyl […] m-chloro-phenylhydrazone (CCCP) and taxol were used as positive controls for mitochondrial function and cytoskeletal stability, respectively; DMSO served as the negative control for this experiment. Cells were fixed by the direct addition of 50 uL formaldehyde in Hank's Balanced Salt Solution (HBSS) to a final concentration of 3.7%. After incubation in the fixation medium for 30 min at room temperature (293-298 K), cells were rinsed twice with HBSS and treated with cell permeabilization buffer (16 uL of 0.5% Triton X-100) for 10 min at room temperature (293-298 K) before labeling. For mitochondrial membrane potential and mitochondrial measurements, pre-fixed cells were incubated with 50 uL of MitoTracker Red CMXRos (Invitrogen) at a concentration of 250 nM for 30 min before fixation. In the remaining cases, post-fixed cells were labeled by incubation with a multiplexed mixture of primary antibodies in HBSS for 60 min at room temperature (293-298 K) to detect immunoreactivity of c-Jun (1:500), phospho-histone H3 (1:100), phospho-histone H2A.x (1:200), p53 (1:400), alpha-tubulin (1:200) and Hoechst 33342 (2 ug/mL). Cells were labeled for multiplexed imaging on two separate plates: a) Hoechst 33342, MitoTracker Red, phospho-histone H3, and alpha-tubulin, and b) Hoechst 33342, phospho-histone H2A.x, and c-Jun. A final rinse with HBSS (50 uL) was performed before analysis. The primary and secondary antibodies for the proteins were phospho-histone H3 (rabbit anti-phospho-histone H3 and FITC-donkey anti-rabbit IgG), phospho-histone H2A.x (mouse anti-phospho-histone H2A.x and FITC-donkey anti-mouse IgG), c-Jun (rabbit anti-phospho-c-Jun and Cy3-donkey anti-rabbit IgG), p53 (sheep anti-p53 and Cy5-donkey anti-sheep IgG), alpha-tubulin (mouse anti-alpha-tubulin and Cy5-donkey anti-mouse IgG). These antibodies are available as the CellCiphr HepG2 assay kit (Millipore).Digital images of each well were captured using a Cellomics ArrayScan VTI (Thermo Scientific Cellomics) (0.8 NA objective, 0.63x optical coupler, and XF-93 filter set) at 20x magnification. The images were acquired using the autofocus feature of the ArrayScan instrument, which entails the following steps. First, the camera focuses on channel 1 (Hoechst 33342), where nuclei are identified. Second, a Z offset of 1 um is used for capturing mitochondria (MitoTracker Red). […]
SMILES,outcome,AC50
COC(=O)c1ccccc1S(=O)(=O)NC(=O)Nc1nc(C)nc(OC)n1,inactive,–
COc1cc(OC)nc(NC(=O)NS(=O)(=O)c2cc(NC=O)ccc2C(=O)N(C)C)n1,inactive,–
CN1CSC(=S)N(C)C1,inactive,–
COC(=O)c1ccccc1S(=O)(=O)NC(=O)N(C)c1nc(C)nc(OC)n1,inactive,–
CC[C@H](C)[C@H]1O[C@]2(C=C[C@@H]1C)C[C@@H]1C[C@@H](C/C=C(\C)[C@@H](O[C@H]3C[C@H](OC)[C@@H](O[C@H]4C[C@H](OC)[C@@H](O)[C@H](C)O4)[C@H](C)O3)[C@@H](C)/C=C/C=C3\CO[C@@H]4[C@H](O)C(C)=C[C@@H](C(=O)O1)[C@]34O)O2 (tested in a mixture with another compound),inactive,–
C#CCN1C(=O)COc2cc(F)c(N3C(=O)C4=C(CCCC4)C3=O)cc21,inactive,–
N#CN,inactive,–
COP(=S)(OC)Oc1ccc([N+](=O)[O-])cc1,inactive,–
N#Cc1c(Cl)c(Cl)c(Cl)c(C#N)c1Cl,inactive,–
Cc1[nH]c(=O)n(C(C)(C)C)c(=O)c1Cl,inactive,–
CCOc1nc(NC)nc(NC(=O)NS(=O)(=O)c2ccccc2C(=O)OC)n1,inactive,–
ClC1C(Cl)C(Cl)C(Cl)C(Cl)C1Cl (stereo not given),inactive,–
CCOCN(C(=O)CCl)c1c(C)cccc1CC,inactive,–
CC(C)(C)C(O)/C(=C\c1ccc(Cl)cc1Cl)n1cncn1 (stereo not given),inactive,–
O=C(O)COc1ccc(Cl)cc1Cl,inactive,–
CC(C)N(C(=O)COc1nnc(C(F)(F)F)s1)c1ccc(F)cc1,inactive,–
CCS(=O)(=O)c1cccnc1S(=O)(=O)NC(=O)Nc1nc(OC)cc(OC)n1,inactive,–
CNC(=O)CSP(=S)(OC)OC,inactive,–
Cc1cc(C)nc(NC(=O)NS(=O)(=O)c2ccccc2C(=O)OC2COC2)n1,inactive,–
O=C(O)CCCOc1ccc(Cl)cc1Cl,inactive,–

SMILES,outcome,AC50
O=[N+]([O-])/N=C1\NCCN1Cc1ccc(Cl)nc1,inactive,–
O=C(NC(=O)c1c(F)cccc1F)Nc1ccc(OC(F)(F)C(F)OC(F)(F)F)c(Cl)c1 (stereo not given),inactive,–
CNC(=O)Oc1cccc(N=CN(C)C)c1,inactive,–
O=[N+]([O-])c1c(Cl)c(Cl)c(Cl)c(Cl)c1Cl,inactive,–
[2H]C1([2H])[n+]2ccccc2-c2cccc[n+]2C1([2H])[2H],inactive,–
CC(C)(C)C(O)C(Oc1ccc(Cl)cc1)n1cncn1 (stereo not given),inactive,–
CCC(C)(NC(=O)c1cc(Cl)c(C)c(Cl)c1)C(=O)CCl (stereo not given),inactive,–
CCC(C)Nc1c([N+](=O)[O-])cc(C(C)(C)C)cc1[N+](=O)[O-] (stereo not given),inactive,–
Clc1ccccc1-c1nnc(-c2ccccc2Cl)nn1,inactive,–
O=C(Nc1ccccc1)Nc1cnns1,inactive,–
O=C(O)C(F)(F)C(F)(F)C(F)(F)C(F)(F)C(F)(F)C(F)(F)C(F)(F)F,inactive,–
Oc1cc(Cl)ccc1Oc1ccc(Cl)cc1Cl,–,158 µM (active)
COP(=S)(OC)Oc1ccc(SC)c(C)c1,inactive,–
COC(=O)c1ccccc1CS(=O)(=O)NC(=O)Nc1nc(OC)cc(OC)n1,inactive,–
COc1nn(CSP(=S)(OC)OC)c(=O)s1,inactive,–
O=S1OCC2C(CO1)C1(Cl)C(Cl)=C(Cl)C2(Cl)C1(Cl)Cl (stereo not given),inactive,–
CC(C)OC(=O)Nc1cccc(Cl)c1,inactive,–
CCCN(CCC)c1c([N+](=O)[O-])cc(C(F)(F)F)cc1[N+](=O)[O-],inactive,–
CC1(C)C(C=C(Cl)Cl)C1C(=O)OC(C#N)c1ccc(F)c(Oc2ccccc2)c1 (stereo not given),inactive,–
COP(=O)(OC)OC=C(Cl)Cl,inactive,–
